KDM5B inh = inhibitors of human KDM5B histone demethylase | Q9UGL1 | KDM5B demethylase, FDH-coupled NADH fluorescence (FDH is formaldehyde dehydrogenase) | Potency, µM (series often up to 57.7 µM), hits mostly inhibitors | 2.6% of 220,000 active | AID 1347165; active means well fitted inhibition curve with a large enough effect; further: 0% is about no effect; nearly all actives have a fitted effect of over 70% in size
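Compound dilutions met 200 nM (final) KDM5BΔAP for 10 min at room temperature before substrate addition. The substrate mix held 12.5 µM H3K4me3 with cofactors 25 µM α-ketoglutarate and 50 µM Fe²⁺. NADH signal gain over 30 min defined activity.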
The depositor's hits bear a star; i = inactive. The full list was thinned out, with hits kept by preference. Potency means the concentration at half of the fitted maximal effect.

SMILES	KDM5B inh
Cc1ccc(C)c(C(=O)c2sc(Nc3ccc(F)cc3)nc2N)c1	i
CCN(Cc1cccs1)C(=O)Cc1c[nH]c2ccccc12	i
Cc1nc2c(-c3ccccc3)c(C)nn2c(C)c1CCC(=O)NCc1ccc(Cl)cc1	i
CC(C)c1noc(-c2cccn3c(CNC(=O)c4ccccc4Cl)nnc23)n1	10µM*
COc1ccc(CNC(=O)c2sccc2-c2ccccc2)cc1OC	i
O=C(NCCCn1ccnc1)c1c(F)cccc1F	i
O=C(Cc1ccccc1Cl)NCc1nnc2cc(-c3nc(C4CC4)no3)ccn12	16µM*
COc1ncccc1-c1cc(C2=CCOCC2)c2cncn2c1	35µM*
Cn1cc(C(NC(=O)c2cnc(N)nc2-c2ccccc2)C2CC(O)C2)cn1 (centres undefined)	i
CN(C)C[C@@H]1CN(S(C)(=O)=O)C[C@H]1NC(=O)c1cccc2[nH]ccc12	i
Cc1cc(C(=O)NCCCOC(C)C)c2c(C3CCCN3)noc2n1 (centres undefined)	50µM*
O=[S+]([O-])(c1ccc(Br)cc1)c1nnn2c1nc(NCc1ccc(F)cc1)c1ccccc12	i
COc1cccc(NC(=O)CN(C)CC(=O)Nc2ccccc2C)c1	i
CC(C)CNC(=O)NC(=O)CSc1nnc(-c2ccc(C(C)(C)C)cc2)n1Cc1ccco1	i
Cc1cccc(C(=O)NC(c2ccc(Cl)cc2)C2CC2)c1 (centres undefined)	i
O=C(NCc1ccccc1)c1nc2c(o1)CCN(Cc1ccc(F)cc1)CC2	i
CC(Sc1ncnc2nc[nH]c12)c1ccccc1 (centres undefined)	i
Cc1ccc(N2CCN(c3nc4c(S(=O)(=O)c5ccc(C)c(C)c5)nnn4c4ccccc34)CC2)c(C)c1	i
COc1ccccc1-c1cc(N2CCN(c3ccccn3)CC2)c2onc(C)c2n1	i
COc1ccc(F)cc1C(=O)CSc1nnc(C2CC2)n1C1CC1	i
O=C(NCc1ccco1)N1CCC(OC2CCN(Cc3ccccc3)CC2)CC1	i
O=C(NCCc1ccc(Cl)cc1)c1nc(-c2ccc(Cl)cc2Cl)c2cnccn12	56µM*
CCC(C)NC(=O)C(NC(=O)c1ccccc1F)C1CCN(C(=O)c2ccc(OC)cc2)CC1 (centres undefined)	i
CCC(=O)N1Cc2ccccc2CC2(CCCN(C)C2)C1 (centres undefined)	i
CC(C)c1ccc(CC(=O)N2CCCc3ncc(C(=O)NCCc4ccccc4)cc32)cc1	i
SMILES	KDM5B inh
Cc1noc(C)c1-c1cc2cc(C(C)C)oc2c(NCCc2ccccn2)n1	i
Cn1cc2c3c(cccc31)CN(C(=O)Cc1ccccc1F)CC2	28µM*
O=C(COC(=O)CC(c1ccccc1)c1ccccc1)Nc1ccc(N2CCOCC2)cc1	i
Cc1ccc(CC(=O)N2CCc3cn(C)c4cccc(c34)C2)cc1	28µM*
N#CCOc1ccc2[nH]cc(C(C(=O)O)N3CCN(Cc4ccncc4)CC3)c2c1 (centres undefined)	i
CN(C)c1cccc(C(=O)N2CCC3(CC2)N=C(c2ccccc2)NO3)c1	i
CC(=O)Nc1ccc(C(=O)Nc2cnc3ccccc3c2)cc1	i
CN(C)C(=O)c1ccc(F)c(F)c1	i
COc1ccc(C(=O)Nc2c(C)cccc2C(C)C)cc1F	i
O=C(O)c1cc2c(c(S(=O)(=O)Nc3cccc(Cl)c3F)c1)CCC2	i
O=C(O)CCCNC(=O)Cn1ccc2ccc(Br)cc21	i
COc1ccc(Cl)cc1-c1ccc2c(c1)C(=O)N1C[C@@H](NS(=O)(=O)c3ccc(F)cc3)C[C@H]1C(=O)N2	32µM*
O=C(CC(=O)c1ccccc1F)c1ccccc1F	i
Cc1ccc2nc(-c3ccccc3)cc(C(=O)N3CCN(C(=O)c4ccco4)CC3)c2c1	i
O=C(NCc1nnc2n1C(C(=O)NCc1ccc(F)cc1)CC2)c1cccnc1 (centres undefined)	i
CC(C)NC(=O)C[C@@H]1CCNC[C@@H]1Cc1cc(-c2ccc(C(C)(C)C)cc2)on1	i
O=C(NCc1cccs1)c1ccc2nccn2c1	35µM*
CC(NC(=O)CNC(=O)c1cccs1)c1ccncc1 (centres undefined)	i
Cc1ccc(C(=O)N(CC#N)C2CC2)s1	i
COc1ccc(C(=O)NC2CCC(C)CC2)cc1S(=O)(=O)N(C)C (centres undefined)	i
COc1ccc(-c2cc3c(=O)n(CCNC(=O)c4ccc(C)s4)ccn3n2)cc1	i
CCCNC(=O)N(C1CCOCC1)C1CCN(C(=O)c2ccc(F)cc2)CC1	i
COc1cc(F)ccc1-c1ccc(=O)n(CC(=O)N2CCC(Cc3ccccc3)CC2)n1	i
O=c1[nH]c(N2CCOCC2)nc2c1CCN(Cc1ccccc1F)CC2	i
Cc1ccc(C(=O)O)cc1N1CC(O)=C(c2nc3ccccc3n2C)C1=N	i
Cn1c(=O)c2nc(Cl)n(Cc3ccccc3)c2n(C)c1=O	i
